Results: the supplement of paper PMC7156485
± gives the standard deviation of the averaged measurements.

Test system: HCC1569
Experiment: cell number relative to DMSO (% of DMSO); higher = more cells (less growth inhibition / toxicity)
Conditions: concentration: 10 µM; 24 h
Summary of the method: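 Cells were seeded at 800 per well in 384-well plates with RPMI containing 10% FBS; both HCC1569 and TDF lines were used. Compounds were added at 10 µM for 24 h at 37 °C, in triplicate, before fixation in 3.7% formaldehyde and staining with a rabbit anti-H1.0 antibody, an AlexaFluor 647 secondary and DAPI. H1.0 nuclear intensity or cell number is reported as percent of the plate control using the median of replicates, and HCC1569 values were smoothed for positional effects.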
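Further: TDF denotes transformed human dermal fibroblasts of mesenchymal origin.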

Compound	cell number
CC(N)Cc1c[nH]c2ccc(OCc3cccs3)cc12.Cl (centres undefined)	102
CC1CC(C)C(=O)C(C(O)CC2CC(=O)NC(=O)C2)C1 (centres undefined) [Cycloheximide]	64.3
CN1C(=O)CCS(=O)(=O)C1c1ccc(Cl)cc1 (centres undefined) [Chlormezanone]	101
CCCCCCC(=O)CCCCCCC=CCC(O)C(O)C(N)(CO)C(=O)O (centres undefined) [Myriocin]	100
C[N+]1(C)C2CCC1CC(OC(=O)c1c[nH]c3ccccc13)C2.[I-] (centres undefined) [3-Tropanylindole-3-carboxylate methiodide]	100
CC(C)C1(NC(=O)C2CC3c4cccc5[nH]cc(c45)CC3N(C)C2)OC2(O)C3CCCN3C(=O)C(Cc3ccccc3)N2C1=O.CS(=O)(=O)O (centres undefined) [Dihydroergocristine mesylate]	100
Cl.c1ccc2c(c1)OCC(C1=NCCN1)O2 (centres undefined) [Idazoxan hydrochloride]	102
CCCCCCC(C)(C)c1ccc(C2CC(O)CCC2CCCO)c(O)c1 (centres undefined)	99.3
c1ccc2c(c1)[nH]c1cnccc12 [Norharmane]	100
CC1=C(O)C(=O)C=C2C1=CC=C1C2(C)CCC2(C)C3CC(C)(C(=O)O)CCC3(C)CCC12C (centres undefined) [Celastrol]	38
CC1=NN=C(c2ccc(N)cc2)c2cc3c(cc2C1)OCO3.Cl	97.4
Cc1ccc(S(=O)(=O)NC(CCCCN)C(=O)CCl)cc1.Cl [Na-p-Tosyl-L-lysine chloromethyl ketone hydrochloride]	98.8
NC1(C(=O)O)CCC(C(=O)O)C1 (mixture of isomers)	104
Cc1[nH]c2ccc(O)cc2c1CCN.O=C(O)C=CC(=O)O [2-Methyl-5-hydroxytryptamine maleate]	106
COC1C(O)C(C)OC(OC2CCC3(C=O)C(CCC4C3CCC3(C)C(C5=CC(=O)OC5)CCC43O)C2)C1O (centres undefined) [Peruvoside]	52.3
CCCN(CCC)C1CCc2c(F)ccc(O)c2C1.Cl (stereo not drawn) [S(-)-UH-301 hydrochloride]	102
CN1[C@@H]2CC[C@H]1C[C@@H](OC(=O)[C@H](CO)c1ccccc1)C2 [L-Hyoscyamine]	100
COCC1OC(=O)c2coc3c2C1(C)C1=C(C3=O)C2CCC(=O)C2(C)CC1OC(C)=O (centres undefined) [Wortmannin]	43.3
CS(=O)(=O)O.Cc1c(C(=O)c2cccc3ccccc23)c2cccc3c2n1C(CN1CCOCC1)CO3 (stereo not drawn) [( R)-(+)-WIN 55,212-2 mesylate]	72.8
CN(C)C(=O)Oc1cccc([N+](C)(C)C)c1.[Br-] [Neostigmine bromide]	107

Compound	cell number
NCCc1c[nH]c2ccc(C(N)=O)cc12.O=C(O)C=CC(=O)O [5-Carboxamidotryptamine maleate]	100
CN1CC(CNC(=O)OCc2ccccc2)CC2c3cccc4c3c(cn4C)CC21 (centres undefined) [Metergoline]	97.2
CC(C)c1cc2c(c(O)c1O)C1(C(=O)O)CCCC(C)(C)C1CC2 (centres undefined) [Carnosic acid]	96.8
CC(=O)C1CCC2C3CCC4CC(O)CCC4(C)C3CCC12C (stereo not drawn) [5alpha-Pregnan-3alpha-ol-20-one]	98.3
CC1=C(O)C(=O)C2OC2C1=O (single isomer, unassigned; (-))	80
CC12C(=O)OC(=O)C1(C)C1CCC2O1 (centres undefined) [Cantharidin]	20.6 ± 2.2
CCCCCC=CCC=CCC=CC=CC(CCCC(=O)O)OO (centres undefined)	101
CCCN(CCC)C(=O)Cc1c(-c2ccc(Cl)cc2)nc2ccc(Cl)cn12	87.6
NC(CCCCCP(=O)(O)O)C(=O)O (stereo not drawn) [D(-)-2-Amino-7-phosphonoheptanoic acid]	99.9
Cl.Cl.Clc1cccc(N2CCNCC2)c1 [1-(3-Chlorophenyl)piperazine dihydrochloride]	83.5
CNC1CC(c2ccc(Cl)c(Cl)c2)c2ccccc21.Cl (centres undefined) [Indatraline hydrochloride]	84.1
COc1ccc2c(c1)C13CCCCC1C(C2)NCC3.Cl (centres undefined) [3-Methoxy-morphanin hydrochloride]	99.1
Cl.NCC#Cc1ccccc1 [3-Phenylpropargylamine hydrochloride]	104
NNC(=O)c1ccc(O)cc1 [4-Hydroxybenzhydrazide]	97.7
CCCN1CC(CSC)CC2c3cccc4[nH]cc(c34)CC21.CS(=O)(=O)O (centres undefined) [Pergolide methanesulfonate]	98.8
Cc1cc(C(=O)CN2CCCC2)c(C)n1-c1ccc(F)cc1	99
CN1CCc2cccc(Cl)c2CC1.Cl	103
Cc1o[nH]c(=O)c1CC(N)C(=O)O (racemic)	103
NC(CP(=O)(O)O)C(=O)O (racemic)	105
